According to PubChem BioAssay AID588790 (National Center for Advancing Translational Sciences (NCATS), 2011):
The campaign covered roughly 1,200 compounds. About 85 (7%) were called active. Calls follow the shape of the full dose curve. Only a selection was taken, and actives are over-represented in it overall.

Each compound was assayed against Beta-2 adrenergic receptor (Homo sapiens) (UniProt P07550) (assay: qHTS assay of beta-arrestin-biased ligands of beta2-adrenergic receptor: Hit Validation with GloSensor). Details: W9-Glo22F cells, GloSensor cAMP luminescence, beta2AR agonism; activation: at 46.1 µM (top of the series).
Summary of the method: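 W9-Glo22F cells plated and incubated overnight at 37 deg C, 5% CO2, then compounds pinned in. GloSensor reagent added, 10 min at room temperature, luminescence read.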
For activation in this document: 0% is about no effect.
Potency is read from the fitted curve at half-maximal effect.

Beta-2 adrenergic receptor (Homo sapiens), sequence (P07550 whole entry, looked up): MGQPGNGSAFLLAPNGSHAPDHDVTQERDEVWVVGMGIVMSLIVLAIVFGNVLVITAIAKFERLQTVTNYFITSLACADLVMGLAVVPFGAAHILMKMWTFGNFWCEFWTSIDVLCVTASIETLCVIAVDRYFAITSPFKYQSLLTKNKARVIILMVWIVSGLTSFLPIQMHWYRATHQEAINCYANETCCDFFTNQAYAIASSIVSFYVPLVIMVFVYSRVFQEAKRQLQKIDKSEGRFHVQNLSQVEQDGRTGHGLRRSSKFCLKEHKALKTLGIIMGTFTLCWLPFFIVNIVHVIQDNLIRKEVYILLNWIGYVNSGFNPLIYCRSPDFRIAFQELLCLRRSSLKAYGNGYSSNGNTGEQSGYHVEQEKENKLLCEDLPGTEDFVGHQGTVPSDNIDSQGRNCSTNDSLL

Compound | Potency | activation
C=C(C)c1cccc(C(C)(C)NC(=O)NC2CCN(Cc3ccccc3)CC2)c1 |  | 0.306% (inactive)
CC(C)OC(=O)c1cn(-c2ccccc2)nc1-c1ccco1 | 23.1 µM (active) | 
COc1c(O)cc(O)c2c(=O)cc(-c3ccccc3)oc12 |  | 6.12% (inactive)
Cc1noc(C)c1COc1cccc(C(=O)Nc2ccccc2N2CCOCC2)c1 |  | 8.6% (inactive)
Cc1ccc(N(Cc2cc(=O)[nH]c3ccccc23)C(=O)c2ccco2)cc1 |  | 0% (inactive)
C/C(Cl)=C\Cn1c(O)c(N=NC(N)=S)c2ccccc21 |  | 6.12% (inactive)
C=C(C)C(=O)OC1(C(F)(F)F)Oc2cc(C)ccc2NC1=O (stereo not given) |  | 0.306% (inactive)
COc1ccc(Nc2cc(Nc3cccc(OC)c3)ncn2)cc1 |  | 4.96% (inactive)
CCOC(=O)C1=C(C)N(c2ccc(C)cc2)C(=O)/C1=C\c1ccc(O)c(OC)c1 | 18.4 µM (active) | 
COCCCNC(=S)N/N=C/c1cccc(OC)c1O |  | -1.16% (inactive)
COc1cccc(/C=N/Nc2ncc(C(F)(F)F)cc2Cl)c1O | 25.9 µM (active) | 
Cc1ccc2cccc(SCC(=O)NCC#N)c2n1 |  | -1.16% (inactive)
CCN(CC)S(=O)(=O)c1ccc(N=Nc2c(C)[nH]n(C(N)=S)c2=O)cc1 |  | -1.01% (inactive)
COc1cccc(C2CC3(CC(C)(C)NC(=S)N3)Oc3cc(O)ccc32)c1 (stereo not given) |  | -2.33% (inactive)
C/C(=N\NC(=S)NC1CCCCC1)c1cccs1 |  | 0% (inactive)
CC(=O)c1cccc(CN2CCN(CCC(C)C)C(CCO)C2)c1 (stereo not given) |  | 0.153% (inactive)
CCCC(=O)N(c1ccc(F)cc1)C1C=CS(=O)(=O)C1 (stereo not given) |  | -2.48% (inactive)
CCOc1ccc(CC(=O)Nc2ccc(S(=O)(=O)Nc3cc(C)on3)cc2)cc1OCC |  | -1.16% (inactive)
O=C(Nc1ccccc1)N1CCCC(c2nc(-c3cccs3)no2)C1 (stereo not given) |  | -2.33% (inactive)
CC/C(=N\NC(=S)NC(C)C)c1ccc(OC)c(OC)c1 | 23.1 µM (active) | 
CCNC(=S)N/N=C/c1cccs1 | 5.8 µM (active) | 
N#C/C(=C\c1cccc(O)c1)c1nc2ccccc2o1 | 6.51 µM (active) | 

Compound | Potency | activation
COc1cccc(NC(=S)N/N=C2\CC(C)(C)Oc3ccc(O)cc32)c1 | 25.9 µM (active) | 
COc1ccc(CCNc2nc(-c3ccccn3)cs2)cc1OC | 20.6 µM (active) | 
COc1ccc(OCCCC(=O)Nc2nc(-c3ccccn3)cs2)cc1 |  | 0.306% (inactive)
CC(=C/c1ccccc1)/C=N/n1c(C)n[nH]c1=S | 25.9 µM (active) | 
O=[N+]([O-])c1ccc(Cl)c(C2Nc3cccc4cccc(c34)N2)c1 | 0.0046 µM (active) | 
C=CCNC(=S)N/N=C(\C)c1cccc(NC(C)=O)c1 | 23.1 µM (active) | 
O=C(NCCOc1cccnc1)C1CCC(=O)N(Cc2ccccc2F)C1 (stereo not given) | 9.2 µM (active) | 
CCOC(=O)C1(O)CC(C)=NN1C(=O)c1cccc(Cl)c1 (stereo not given) |  | -1.16% (inactive)
O=C(Oc1cccc2cccnc12)c1ccc2c(c1)OCCO2 |  | -1.16% (inactive)
Cc1cc(C)n(-c2nc(NC(C)C)nc(NC(C)C)n2)n1 |  | 1.16% (inactive)
Fc1ccccc1/C=N/Nc1ncnc2ccccc12 |  | 0.459% (inactive)
CCOC(=O)c1cnc(-n2nc(C)cc2C)nc1NC |  | 1.16% (inactive)
S=c1ccc2ccccc2[nH]1 |  | -1.16% (inactive)
O=C(NC(=S)N1CCCCCC1)c1ccccc1Cl |  | 0.306% (inactive)
O=C(Oc1c(-c2ccco2)oc2ccccc2c1=O)c1cccnc1 | 32.6 µM (active) | 
CCC(=O)N1CCC2(CC1)Oc1ccc(Cl)cc1C(=O)C21CC(c2ccccc2)=NO1 (stereo not given) | 23.1 µM (active) | 
Cc1ccc(C)c(-n2c(SCC(=O)O)nc3sc4c(c3c2=O)CCCC4)c1 | 23.1 µM (active) | 
CNc1cc(C)nc(-n2nc(C)cc2C)n1 |  | -2.33% (inactive)
COc1c(-c2ccc(O)c(O)c2)oc2cc(O)cc(O)c2c1=O | 20.6 µM (active) | 
NNc1ccc(Cl)nn1 |  | 0.306% (inactive)
Cc1ccc2cccc(SCC(=O)Nc3ccc(F)cc3)c2n1 |  | 4.96% (inactive)
CCC1CCCCN1CC(=O)Nc1cc(C)nn1-c1nc(C)cc(C)n1 (stereo not given) | 7.31 µM (active) | 

Compound | Potency | activation
CC(=O)Nc1ccc(Nc2cc(C)nc3c(-c4ccccc4)c(C)nn23)cc1 |  | 2.33% (inactive)
Cn1c(CNC(=O)c2ccccc2F)nnc1SCC(=O)c1ccccc1 |  | -1.16% (inactive)
COc1ccccc1NC(=S)N/N=C1\CC(C)(C)Oc2ccc(O)cc21 |  | -2.33% (inactive)
O=C(NCCN1CCOCC1)c1cc(Br)ccc1Cl |  | -1.16% (inactive)
Cc1cc(C)n(-c2nc(NC(C)(C)C)nc(NC(C)(C)C)n2)n1 |  | -1.01% (inactive)
COc1cc(/C(C)=N/NC(=S)NC(C)C)cc(OC)c1OC | 18.4 µM (active) | 
Cc1ccnc(NC(=O)c2c(-c3ccccc3Cl)noc2C)c1 |  | 0.153% (inactive)
C=CC[n+]1c(-c2ccc(C)cc2)csc1NNC(=O)Nc1ccccc1 |  | 0.306% (inactive)
CCCOCc1ccc(O)c2ncccc12 |  | 0% (inactive)
O=C(O)/C(=C\c1ccco1)NC(=O)c1ccccc1 |  | -1.16% (inactive)
CCOc1ccc(/C(CCC(=O)O)=N/NC(=S)NC(C)C)cc1 |  | 1.71% (inactive)
COc1ccc(/C(C)=N/Nc2nc3ccccc3nc2C)cc1OC | 25.9 µM (active) | 
C/C(=N\NC(=S)NC(C)C)c1ccccc1 |  | 7.28% (inactive)
Oc1ccc(/C=N/NC(=S)NC2CC3CCC2C3)cc1 (stereo not given) |  | 7.28% (inactive)
CCCNC(=O)COc1ccc2c(=O)c(Oc3ccccc3F)coc2c1 |  | -1.16% (inactive)
CCNC(=S)N/N=C(\C)c1cccc(C(F)(F)F)c1 |  | 2.48% (inactive)
Oc1ccc(NCc2cccc(OCc3ccccc3)c2)cc1 |  | 0.153% (inactive)
COc1ccc(C2CC(O)(c3ccccc3)Oc3cc(OC)c(OC)c(OC)c32)cc1 (stereo not given) |  | 0.306% (inactive)
Cc1cc(N)n(Cc2cccs2)n1 |  | 0.306% (inactive)
N#C/C(=C\c1ccc(Cl)cc1)c1nc2ccccc2o1 |  | 0% (inactive)
CN(C(=O)CSc1ccncc1)C1CCCN(Cc2ccccc2F)C1 (stereo not given) |  | 0.306% (inactive)
C/C(CC(C)(C)C1CCCCC1)=N\NC(N)=S |  | -1.16% (inactive)

Compound | Potency | activation
O=C(NC1CCCCC1)N(Cc1cc2cc3c(cc2[nH]c1=O)OCCO3)CC1CCCO1 (stereo not given) |  | 1.16% (inactive)
CC1=C(C)/C(=N\OS(=O)(=O)c2ccc(C)cc2)C=CC1=O |  | 0% (inactive)
C=CCn1c(O)c(N=NC(=S)Nc2ccccc2F)c2cc(S(=O)(=O)N3CCOCC3)ccc21 |  | 0% (inactive)
NC(=S)n1[nH]c(-c2ccc([N+](=O)[O-])cc2)c(N=Nc2ccc(Cl)cc2)c1=O |  | -1.16% (inactive)
Cn1c(O)c(/C=N/NC(=O)c2cc3ccccc3cc2O)c2ccccc21 |  | -4.96% (inactive)
C/C(=N\NC(=S)NC1CCCCC1)c1ccc(C)o1 |  | -1.16% (inactive)
CCNC(=S)N/N=C/c1sccc1C |  | 0% (inactive)
C/C(=N\NC(=S)NC1CCCCC1)c1ccc(O)cc1 | 6.51 µM (active) | 
CC(C)c1ccc(NC(=S)Nc2ccc3cn[nH]c3c2)cc1 |  | 0.306% (inactive)
CCc1ccc(CNc2ccc(O)cc2)cc1 |  | -1.16% (inactive)
CCN(CC)c1cc(C(F)(F)F)nc(-c2ccccn2)n1 |  | -1.16% (inactive)
COc1ccc2c(c1)c(=O)c(C(=O)c1ccccc1)cn2Cc1ccccc1 |  | -1.16% (inactive)
NC(=S)N=Nc1c(O)n(CCCl)c2ccc(Cl)cc12 | 32.6 µM (active) | 
CC1CCC(NC(=O)c2ccc(S(C)(=O)=O)cc2)CC1 (stereo not given) | 29.1 µM (active) | 
O=C(C[C@H]1C[C@H](C(=O)N2CCCCC2)[C@@]2(CCc3ccccc3)c3[nH]c4cc(-c5ccco5)ccc4c3CCN2C1=O)NCCC1=CCCCC1 |  | 0.306% (inactive)
CCNC(=S)N/N=C(\C)c1cccc(OC)c1 |  | -1.16% (inactive)
Oc1ccccc1/C=N/Nc1nc2ccccc2o1 |  | 4.96% (inactive)
S=c1nc2ccccc2c2nc(-c3ccccc3)[nH]n12 | 18.4 µM (active) | 
COc1ccc(NC(=O)c2cc3c(-c4ccc(OC)c(OC)c4)nn(C)c3s2)cc1OC |  | 0% (inactive)
O=C(N/N=C/c1ccccc1OC(=O)c1ccc2c(c1)OCO2)c1ccccc1 |  | 4.96% (inactive)
COc1cccc(OCC(=O)Nc2c3c(nn2-c2ccc(F)cc2)CS(=O)(=O)C3)c1 |  | 3.64% (inactive)
Cn1c(SCC(=O)N/N=C/C=C/c2ccco2)nc2ccccc21 |  | 0.153% (inactive)

Compound | Potency | activation
COc1cnc(-c2ccccn2)nc1Sc1ccccc1Cl |  | -1.16% (inactive)
COc1ccccc1N1CCN(C(=O)c2cc3ccccc3[nH]2)CC1 |  | -2.33% (inactive)
S=C(Nc1ccccc1)Nc1nc2ccccc2n1CCOc1ccc(Br)cc1 |  | -1.16% (inactive)
Cc1ccc(CNc2ccc(O)cc2)cc1 |  | 0.153% (inactive)
O=[N+]([O-])c1cc(Cl)c(O)c2ncccc12 |  | -1.16% (inactive)
CCCc1cc(SCC(=O)Nc2c(C)n(C)n(-c3ccccc3)c2=O)n2c(nc3ccccc32)c1C#N |  | -2.33% (inactive)
COc1ccc(NC(=S)NC(=O)c2ccc3c(c2)OCCO3)cc1 |  | -0.857% (inactive)
Oc1[nH]c2ccc(Br)cc2c1N=NC(=S)NCC1CCCO1 (stereo not given) |  | 1.16% (inactive)
COc1ccc(-c2c(-c3ccccc3)c(C(=O)C(=O)NCCCN(C)C)n3ccc4cc(OC)c(OC)cc4c23)cc1OC |  | -1.16% (inactive)
C[C@H](CO)N1C[C@H](C)[C@@H](CN(C)Cc2ccccc2)Oc2c(NC(=O)Cc3ccccc3)cccc2C1=O |  | 0.306% (inactive)
Oc1ccc(NCc2ccc(OCc3ccccc3)cc2)cc1 |  | -2.33% (inactive)
CC(C)NC(=S)N/N=C/c1cccs1 |  | -1.16% (inactive)
CCCN=C1N(CC)C[C@@H]2[C@@H]3C(=O)N(C)C(=O)[C@@H]3[C@](CC)(C(=O)OC)N12 |  | 0% (inactive)
CCc1cc(C(=O)N(CC(C)C)c2c(N)n(Cc3ccccc3)c(=O)[nH]c2=O)sc1C |  | -1.01% (inactive)
COc1ccc(NC(=O)C(=O)NCC(c2ccco2)N2CCc3ccccc32)cc1 (stereo not given) |  | -1.16% (inactive)
NC(=S)N/N=C1\CC(c2ccc3c(c2)OCCCO3)Oc2ccc(F)cc21 (stereo not given) | 11.6 µM (active) | 
C/C(=N\NC(=S)NC(C)C)c1ccccc1OC(F)F |  | -1.16% (inactive)
O=[N+]([O-])c1cc([N+](=O)[O-])c2cc3ccccc3nc2c1 |  | -4.96% (inactive)
COc1cccc(N2CCN(C(=O)/C=C/c3ccco3)CC2)c1 |  | 0% (inactive)
C=CCNC(=S)N/N=C(\C)c1cccc(OC)c1 |  | 7.28% (inactive)
NC(=S)N=Nc1c(O)n(Cc2ccc(F)cc2)c2ccccc12 |  | 2.33% (inactive)
O=C(O)C12CC3CC(C1)CC(n1ncc(N4CCN(c5ccccc5)CC4)c(Cl)c1=O)(C3)C2 |  | 0.306% (inactive)
